Measurements as given in PubChem BioAssay AID565 (University of Pittsburgh Molecular Library Screening Center, 2006).
Among all 65,000 compounds or so, about 1,200 (1.8%) were called active. For the sample, actives were picked, then their nearest neighbours and some compounds at random. Values without a mark were called inactive. Rule as the data show it: active = inhibition above about 50%; inactive = the rest.

Molecular target: Gag-Pol polyprotein (Human immunodeficiency virus type 1 group M subtype B (isolate HXB2)) (UniProt P04585)
Test: HIV-1 RT RNase H inhibitors, primary screen, biochemical, fluorescence (AID 565)
Conditions: RT-RNase H RNA/DNA duplex cleavage, at 10 µM, stronger effect = higher value

Compound	inhibition
Cc1cc(Nc2ccccc2)n(C(=O)c2ccc(N)cc2)n1	-17.6%
CCN(Cc1ccccc1)C(=O)CSc1nc(C)cc2c1C(=O)OC2	-15.7%
O=C(CCSCCc1ccccn1)Nc1nccs1	-23.9%
C/C(=C\C(=O)c1ccc(Br)cc1)N1CCCCC1	-18.6%
Cc1ccc2nc(NC3=NCN(CCc4ccccc4)CN3)nc(C)c2c1	11.4%
COc1cc(-c2nn3c(-c4cccc(C)c4)nnc3s2)cc(OC)c1OC	-7.33%
O=C(CN1CCN(CC(=O)Nc2ccc3c(c2)OCO3)CC1)Nc1ccc(F)cc1	-10.3%
COc1ccc(Cc2nnc(NS(=O)(=O)Cc3ccccc3)s2)cc1	1.94%
Cc1ccc2cccc(O)c2[n+]1[O-]	63.1% (active)
O=P(O)(CN1CCCCC1)CN1CCCCC1	-5.45%
CSCCC(Nc1nc2ccccc2s1)C(=O)O (stereo not given)	-3.78%
FC(F)(F)c1cc(-c2ccco2)nc(N2CCOCC2)n1	-9.98%
CCOC(=O)CSc1nc2sc3c(c2c(=O)[nH]1)CC(C)(C)OC3	-2.48%
CCC(Sc1nncn1C)C(=O)Nc1nnc(-c2ccc(Cl)cc2)s1 (stereo not given)	-2.44%
O=C(Nc1ccc(-c2nnc(-c3ccccc3)o2)cc1)C1CCCO1 (stereo not given)	4.33%
Cc1ccc(Cn2nnnc2CN2CCC(n3nnc4ccccc43)CC2)cc1	68.7% (active)
Cc1cc(C)c2c(n1)nn1c(N3CCN(c4cccc(Cl)c4)CC3)cc(C)nc21	29.6%
CCn1c(=O)cc(O)c2ccccc21	-0.16%
COc1cc(C(=O)Nc2oc(-c3ccccc3)c(-c3ccccc3)c2C#N)cc(OC)c1OC	80% (active)
CCC1(C)Cc2c(sc3nc4n(c(=O)c23)CCCS4)CO1 (stereo not given)	-2.87%
CCc1nnc(NC(=O)CSc2nnc(COc3ccc(C#N)cc3)n2-c2ccccc2)s1	60.1% (active)
CCOC(=O)N1CCN(C(=O)c2cc3c(-c4ccc(Cl)cc4)nn(C)c3s2)CC1	-13.4%

Compound	inhibition
O=C(Nc1ccc2c(c1)OCCO2)C1CCCN(c2ncccn2)C1 (stereo not given)	7.08%
CCCCOC(=O)CNc1nnc(SCC(=O)OCC)[nH]c1=O	55.9% (active)
c1ccc(-n2ncc3c2ncn2c(C4CCCCC4)nnc32)cc1	-1.63%
CCOC(=O)C1CCN(Cc2coc3ccc(Cl)cc3c2=O)CC1	2.73%
CCOC(=O)N1CCN(CC(=O)c2c(C)[nH]c3ccccc23)CC1	-4.83%
CCOC(=O)CSc1nnc(-c2ccncc2)o1	-9.52%
CC1Oc2ccccc2N(Cc2cccnc2)C1=O (stereo not given)	-1.88%
Nc1cc(=O)nc(SCc2ccccc2)n1Cc1ccco1	-80.9%
Cn1c(=NC(=O)c2ccco2)sc2cccc(F)c21	-27.2%
CCOc1cc(-c2noc(CCC(=O)N3CCOCC3)n2)ccc1OC	-9.69%
O=c1c2ccccc2[nH]c(=S)n1CCN1CCC(=C(c2ccc(F)cc2)c2ccc(F)cc2)CC1	53.2% (active)
Cc1ccc(S(=O)(=O)C2(S(=O)(=O)c3ccc(C)cc3)CCCC2)cc1	-7.65%
CN(C)Cc1c(O)ccc2occ(C(O)c3ccccc3)c12 (stereo not given)	2.07%
COc1ccc(OC)c(NC(=O)Cn2c(=O)oc3ccccc32)c1	-1.94%
COCc1cc(C)nc(Nc2cc(C)ccc2C)c1C#N	-17%
CCc1nnc(NC(=O)CSc2nnc(Cc3ccccc3)n2-c2ccc(OC)cc2)s1	10.7%
COc1ccc(CCNC(=O)CSc2nnc(CNC(=O)c3cccs3)o2)cc1OC	4.42%
CCOC(=O)c1sc(=S)n(-c2cccc(OC)c2)c1N	65.1% (active)
COc1cc2[nH]c(=S)n(CCN3CCCCC3C)c(=O)c2cc1OC (stereo not given)	-11%
CCc1nc(Nc2ccc3nccnc3c2)c2oc3ccccc3c2n1	-0.27%
CCOC(=O)CSC1=C(C#N)C(c2ccco2)C(C(=O)OCc2ccccc2)=C(C)N1 (stereo not given)	-11.6%
N#Cc1ccccc1-n1c(N)c(C(=O)N2CCCC2)sc1=S	68% (active)

Compound	inhibition
c1ccc(CSc2nnc(-c3ccco3)c(-c3ccco3)n2)cc1	97% (active)
CCCC(NS(=O)(=O)c1ccc(OC)cc1)C(=O)O (stereo not given)	-5.87%
COC(=O)c1sc(=S)n(-c2ccccc2)c1N	88.6% (active)
CCC(C)NC(=O)C1CCC(=O)N1Cc1ccc(C)cc1 (stereo not given)	-9.01%
CCOC(=O)Cn1c(N)c(C(=O)OC)sc1=S	56.2% (active)
c1ccc(-c2nnc3n2NC(c2ccc4c(c2)OCO4)S3)cc1 (stereo not given)	67.9% (active)
Cc1ccc(S(=O)(=O)Cn2nnnc2CN2CCN(Cc3ccc4c(c3)OCO4)CC2)cc1	1.61%
O=C(Nc1nc(-c2ccc3c(c2)OCO3)cs1)c1ccncc1	-9.11%
CC1=C(C(N)=O)C(c2ccc3c(c2)OCO3)n2nc(-c3cccc(C)c3)nc2N1 (stereo not given)	0.45%
COc1ccc(OC)c2c(N)c(C#N)c(C(F)(F)C(F)(F)F)nc12	-3.29%
CCN(CC)P(=O)(/C(Cl)=C\Nc1c(C)n(C)n(-c2ccccc2)c1=O)N(CC)CC	-5.1%
COc1ccc(OC)c(Nc2nc(-c3ccc(O)c(O)c3)cs2)c1	71.9% (active)
CCCCC(=O)N1CC2(C)CN(C(=O)CCCC)CC(C)(C1)C2=O	-4.52%
O=C(c1ccc2c(c1)OCO2)N1CCNc2ccccc2C1	-5.92%
COc1ccccc1CNC(=O)CCCn1c(=O)c2ccccc2n(CC(=O)NC2CCCC2)c1=O	-18.8%
COc1ccc(-c2nn3c(-c4ccccc4)nnc3s2)cc1OC	-38.4%
Cc1csc(NC(=O)NC2(C(F)(F)F)Oc3ccccc3O2)n1	74.1% (active)
CCOC(=O)Cn1c(SC)nc2sc3c(c2c1=O)CC(C)(C)OC3	-12.4%
CCOc1ccc(Nc2oc(Cc3ccccc3)nc2C#N)cc1	-28.4%
Cc1nc2ccccc2c(=O)n1CCCn1ccnc1	-6.99%
CSc1ccc(-c2c(C#N)c(N)nc3c2c(C)nn3-c2ccccc2)cc1	-4.17%
